Compounds without any hit were thinned out: in the full panel of roughly 83,000, 20% have a hit.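 Plates (96-well) were seeded with cells, treated with compound at one concentration, and incubated for 48 hours before percent growth was determined.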 Activity calls are given as the source filed them. Rule for the calls: active = growth percent below 10; inactive = the rest.
Legend:
Assay in all cases: NCI-60 one-dose screen, 48 h (100 = growth as untreated, 0 = no growth, -100 = all killed)
HCT-15 colon = settings: 10 µM unless noted
HT29 colon = settings: 10 µM unless noted
SNB-75 CNS = settings: 10 µM unless noted
SNB-19 CNS = settings: 10 µM unless noted
U251 CNS = settings: 10 µM unless noted
PC-3 prostate = settings: 10 µM unless noted
SK-MEL-5 melanoma = settings: 10 µM unless noted
UACC-62 melanoma = settings: 10 µM unless noted
LOX IMVI melanoma = settings: 10 µM unless noted
SK-MEL-28 melanoma = settings: 10 µM unless noted
EKVX NSCLC = settings: 10 µM unless noted
SN12C renal = settings: 10 µM unless noted
UO-31 renal = settings: 10 µM unless noted
TK-10 renal = settings: 10 µM unless noted
ACHN renal = settings: 10 µM unless noted
CAKI-1 renal = settings: 10 µM
A498 renal = settings: 10 µM unless noted
CCRF-CEM leukemia = settings: 10 µM unless noted
MOLT-4 leukemia = settings: 10 µM unless noted

Measured: growth

CS(=O)(=O)c1nccc(-c2c(-c3ccc(F)c(OCc4ccccc4)c3)nc3sccn23)n1
active: PC-3 prostate -11.3%
inactive: HCT-15 colon 79.1% | HT29 colon 103% | SNB-75 CNS 103% | SNB-19 CNS 96.7% | U251 CNS 107% | SK-MEL-5 melanoma 96.2% | UACC-62 melanoma 87% | LOX IMVI melanoma 44.6% | SK-MEL-28 melanoma 85.9% | EKVX NSCLC 87.6% | SN12C renal 97.5% | UO-31 renal 86% | TK-10 renal 101% | ACHN renal 93.4% | CAKI-1 renal 93.6% | A498 renal 80.3% | CCRF-CEM leukemia 54.7% | MOLT-4 leukemia 74%

Cc1cn(-c2cc(NC(=O)c3cncc(C#Cc4cnc5ccc(O[C@@H]6CCOC6)nn45)c3)cc(C(F)(F)F)c2)cn1
active: HCT-15 colon -31.2% | HT29 colon -14% | SNB-75 CNS -63.3% | SNB-19 CNS -7.45% | U251 CNS -96.6% | PC-3 prostate -0.613% | SK-MEL-5 melanoma -98.4% | UACC-62 melanoma -51.7% | LOX IMVI melanoma -75.7% | SK-MEL-28 melanoma -46.9% | EKVX NSCLC -9.97% | SN12C renal -8.41% | UO-31 renal -13.3% | TK-10 renal -19.2% | ACHN renal -93.6% | CAKI-1 renal 1.07% | CCRF-CEM leukemia 0.641% | MOLT-4 leukemia 2.18%

COc1ccc(-c2cc(-c3cccc4ccccc34)n3c(n2)nc2ccccc23)cc1
inactive: HCT-15 colon 42.8% | HT29 colon 33.8% | SNB-75 CNS 35.5% | SNB-19 CNS 39.9% | U251 CNS 33.1% | PC-3 prostate 35.8% | SK-MEL-5 melanoma 30.4% | UACC-62 melanoma 33.7% | LOX IMVI melanoma 45.7% | SK-MEL-28 melanoma 70.2% | EKVX NSCLC 74.9% | SN12C renal 36.9% | UO-31 renal 29% | TK-10 renal 43% | ACHN renal 19.7% | CAKI-1 renal 21% | A498 renal 41.5%
active: CCRF-CEM leukemia 9.05% | MOLT-4 leukemia 2.23%

Cc1nc(-c2cc3ccccc3c(N3CCN(C)CC3)n2)cs1
inactive: HCT-15 colon 92.1% | HT29 colon 96.4% | SNB-75 CNS 76.2% | SNB-19 CNS 90.1% | U251 CNS 96.4% | PC-3 prostate 86.8% | SK-MEL-5 melanoma 95.4% | UACC-62 melanoma 90.8% | LOX IMVI melanoma 84.7% | SK-MEL-28 melanoma 107% | EKVX NSCLC 96.3% | SN12C renal 90% | UO-31 renal 67% | TK-10 renal 98.2% | ACHN renal 94% | CAKI-1 renal 72.1% | CCRF-CEM leukemia 103% | MOLT-4 leukemia 98%

COc1ccc(-c2nc3cc(Cl)c(Cl)cc3n2CC(=O)N=Nc2c(O)[nH]c3ccc(Cl)cc23)cc1
active: HCT-15 colon 5.04% | LOX IMVI melanoma -58.1% | SK-MEL-28 melanoma -21.5% | UO-31 renal 8.66% | ACHN renal -33.8%
inactive: HT29 colon 25% | SNB-75 CNS 57.9% | SNB-19 CNS 36.1% | U251 CNS 17.1% | PC-3 prostate 37.6% | SK-MEL-5 melanoma 38.3% | UACC-62 melanoma 38.6% | EKVX NSCLC 25.7% | SN12C renal 23.2% | TK-10 renal 60.9% | CAKI-1 renal 13.6% | CCRF-CEM leukemia 37.4% | MOLT-4 leukemia 34.5%

C=CCn1c(SCC(=O)c2ccc(OC)cc2)nnc1-c1ccc(OC)cc1
inactive: HCT-15 colon 98.1% | HT29 colon 108% | SNB-75 CNS 108% | SNB-19 CNS 99.7% | U251 CNS 102% | PC-3 prostate 99.6% | UACC-62 melanoma 95.4% | LOX IMVI melanoma 103% | SK-MEL-28 melanoma 100% | EKVX NSCLC 96.4% | SN12C renal 97.6% | UO-31 renal 92.1% | TK-10 renal 105% | ACHN renal 104% | CAKI-1 renal 88.3% | CCRF-CEM leukemia 107% | MOLT-4 leukemia 96.1%
active: SK-MEL-5 melanoma -20%

Cc1ccc(NC(=O)N[C@@H](Cc2cc(F)cc(F)c2)C(=O)NC2C(=O)N3CCC[C@H]3C(=O)N3CCCC[C@H]3C(=O)N[C@@H](C)C(=O)N3C[C@H](C)C[C@H]3C(=O)O[C@H]2C)c(F)c1 (stereo partly specified)
inactive: HCT-15 colon 14.1% | HT29 colon 26.5% | SNB-75 CNS 34.7% | SNB-19 CNS 26.3% | U251 CNS 28.3% | PC-3 prostate 15% | UACC-62 melanoma 30.3% | LOX IMVI melanoma 25.3% | SK-MEL-28 melanoma 44.1% | EKVX NSCLC 29.5% | SN12C renal 23.5% | UO-31 renal 30.2% | TK-10 renal 53.9% | ACHN renal 32.1% | CAKI-1 renal 22.2% | CCRF-CEM leukemia 34.2% | MOLT-4 leukemia 40.3%
active: SK-MEL-5 melanoma 2.32%

CCCCCCNC(=O)Oc1ccc(/C(=C(/C)c2ccc(OC)cc2)c2ccc(OCCN3CCCC3)cc2)cc1
active: LOX IMVI melanoma -39.1%
inactive: HCT-15 colon 17.3% | HT29 colon 13.9% | SNB-75 CNS 85.5% | SNB-19 CNS 72.2% | U251 CNS 58.6% | PC-3 prostate 67.7% | SK-MEL-5 melanoma 53.7% | UACC-62 melanoma 74.2% | SK-MEL-28 melanoma 60.3% | EKVX NSCLC 79.5% | SN12C renal 82.3% | UO-31 renal 38.7% | TK-10 renal 116% | ACHN renal 84.3% | CAKI-1 renal 87% | CCRF-CEM leukemia 62.4% | MOLT-4 leukemia 30.4%

COc1ccc(-c2ccnc3c(C#N)c(Nc4ccccc4)nn23)cc1OC
inactive: HCT-15 colon 88.8% | HT29 colon 90% | SNB-75 CNS 51.4% | SNB-19 CNS 95.1% | U251 CNS 87.7% | PC-3 prostate 89.2% | SK-MEL-5 melanoma 74.2% | UACC-62 melanoma 85.3% | LOX IMVI melanoma 90.9% | SK-MEL-28 melanoma 90.7% | EKVX NSCLC 98.9% | SN12C renal 89.8% | UO-31 renal 67.9% | TK-10 renal 65.8% | ACHN renal 86.4% | CAKI-1 renal 60.2% | CCRF-CEM leukemia 93.8% | MOLT-4 leukemia 84.9%

Cc1cccc(NC(c2cc3cccc4ccc5cccc2c5c43)c2nnnn2C(C)(C)C)c1C (stereo unspecified)
inactive: HCT-15 colon 88.7% | HT29 colon 82.1% | SNB-75 CNS 93.7% | SNB-19 CNS 91.1% | U251 CNS 95.3% | PC-3 prostate 77.5% | SK-MEL-5 melanoma 97.4% | UACC-62 melanoma 62.3% | LOX IMVI melanoma 80.2% | SK-MEL-28 melanoma 102% | EKVX NSCLC 75.2% | SN12C renal 93% | UO-31 renal 66.9% | TK-10 renal 138% | ACHN renal 90.4% | CAKI-1 renal 66.3% | CCRF-CEM leukemia 95% | MOLT-4 leukemia 76%

CN(C)C(=O)C1=NC(CO)C(=O)N(c2ccc(Cl)cc2)N1 (stereo unspecified)
inactive: HCT-15 colon 102% | HT29 colon 102% | SNB-75 CNS 105% | SNB-19 CNS 102% | U251 CNS 101% | PC-3 prostate 90.8% | SK-MEL-5 melanoma 102% | UACC-62 melanoma 96.6% | LOX IMVI melanoma 95.3% | SK-MEL-28 melanoma 107% | EKVX NSCLC 99.5% | SN12C renal 105% | UO-31 renal 82.5% | TK-10 renal 91.1% | ACHN renal 101% | CAKI-1 renal 92% | CCRF-CEM leukemia 104% | MOLT-4 leukemia 103%

Oc1ccccc1/C=N/Nc1nc(N/N=C/c2ccccc2O)nc(N2CCOCC2)n1
inactive: HT29 colon 34.2% | SNB-19 CNS 41.7% | U251 CNS 22% | PC-3 prostate 24.1% | SK-MEL-5 melanoma 65.8% | UACC-62 melanoma 88.8% | SK-MEL-28 melanoma 28% | EKVX NSCLC 22.2% | SN12C renal 27.2% | UO-31 renal 19.8% | TK-10 renal 47.9% | ACHN renal 28.1% | CCRF-CEM leukemia 42.3% | MOLT-4 leukemia 45.1%
active: HCT-15 colon 3.87% | SNB-75 CNS -4.09% | LOX IMVI melanoma 4.04% | CAKI-1 renal 4.56%

C(=C(\C1=NCCN1)n1cnc2ccccc21)/c1ccc2ccccc2c1
inactive: HCT-15 colon 61.1% | HT29 colon 91.7% | SNB-75 CNS 72.9% | SNB-19 CNS 81.3% | U251 CNS 87.3% | PC-3 prostate 33.5% | SK-MEL-5 melanoma 63% | UACC-62 melanoma 77.2% | LOX IMVI melanoma 71.5% | SK-MEL-28 melanoma 79.4% | EKVX NSCLC 73.2% | SN12C renal 73.3% | UO-31 renal 68% | TK-10 renal 77.8% | ACHN renal 72.9% | CAKI-1 renal 53.3% | CCRF-CEM leukemia 63.5% | MOLT-4 leukemia 67%

— PubChem BioAssay (NCI)
